The nature of assay [1]: NFAT Signaling Pathway (AID 444).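 Also: carbachol stimulus at about its EC50 of 1 µM final; % is scaled to controls: 0 for no effect and ±100 for the full control effect.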 Particulars: Jurkat NFAT-bla M1, carbachol, beta-lactamase ratio, 5 h; at 17.2 µM (top of the series) unless noted. Summed up: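 Jurkat cells with NFAT-driven β-lactamase reporter and co-expressed M1 receptor, stimulated with carbachol (final 1 uM, ~EC50), compound titration, 5 h at 37 °C. CCF4 loaded 1 h at RT; 460/530 nm ratio gave %activity and AC50.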

Assay [2] is described as follows: Stat Signaling Pathway (AID 446).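 Also: ME-180 cervical cancer cells given 40 pM IL-6 alongside compound; SIE-controlled beta-lactamase reporter measured as 460/530 nm FRET emission ratio; % is scaled to controls: 0 for no effect and ±100 for the full control effect.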 The conditions noted are these: ME-180 SIE beta-lactamase reporter, IL-6 stimulated, 5 h; at 17.2 µM (top of the series) unless noted. Summed up: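 IL-6/STAT signaling read in ME-180 cells via an SIE beta-lactamase reporter. Stimulus was 40 pM IL-6 (its AC50) for 5 hrs, so both activation and inhibition register.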
Assay [3] has as its target Glucocorticoid receptor (Homo sapiens) (UniProt P04150). Nature of the assay: GR-GFP Redistribution (AID 450;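 active = compounds whose dose series gives a full or clear partial fitted curve of increased nuclear translocation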; also: potency is read from the fitted curve at half-maximal effect).
Assay [4] can be described thus: qHTS Assay for Identification of Small Molecule Agonists for Hypoxia Response Element Signaling Pathway (AID 914; active = well fitted activation curve with a large enough effect in the signal ratio, with a control signal flat, not every such curve was filed as active; the % refers to the signal ratio; also: potency is read from the fitted curve at half-maximal effect; as to activation: % of control where 0% means no effect). The conditions noted are these: ME-180 (cervical carcinoma) HRE-bla reporter, beta-lactamase ratio, CoCl2, 17 h; activation: stronger effect = higher value. The procedure, abridged:
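qHTS titration; ME-180 HRE-bla cells; EC50 CoCl2 co-treatment, 17 h at 37 degrees Celsius; CCF4 dye, ex 405nm, em 460nm and 530nm; %Activity from ratio; AC50.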

The source of these data is PubChem BioAssay (NCATS).

Molecules are shown by their SMILES. Unmarked numbers belong to inactive results. Results filed as inconclusive are left out. Activity calls are given as the source filed them. Unless noted, calls follow the shape of the dose curve; as a rule, active = well fitted curve in either direction with a large enough effect (not every such curve was filed as active); inconclusive = small, poorly fitted or top-dose-only effect, or another doubt; inactive = flat fitted curve, though single readings scatter.

Sequence of Glucocorticoid receptor (Homo sapiens) (P04150 whole entry, looked up): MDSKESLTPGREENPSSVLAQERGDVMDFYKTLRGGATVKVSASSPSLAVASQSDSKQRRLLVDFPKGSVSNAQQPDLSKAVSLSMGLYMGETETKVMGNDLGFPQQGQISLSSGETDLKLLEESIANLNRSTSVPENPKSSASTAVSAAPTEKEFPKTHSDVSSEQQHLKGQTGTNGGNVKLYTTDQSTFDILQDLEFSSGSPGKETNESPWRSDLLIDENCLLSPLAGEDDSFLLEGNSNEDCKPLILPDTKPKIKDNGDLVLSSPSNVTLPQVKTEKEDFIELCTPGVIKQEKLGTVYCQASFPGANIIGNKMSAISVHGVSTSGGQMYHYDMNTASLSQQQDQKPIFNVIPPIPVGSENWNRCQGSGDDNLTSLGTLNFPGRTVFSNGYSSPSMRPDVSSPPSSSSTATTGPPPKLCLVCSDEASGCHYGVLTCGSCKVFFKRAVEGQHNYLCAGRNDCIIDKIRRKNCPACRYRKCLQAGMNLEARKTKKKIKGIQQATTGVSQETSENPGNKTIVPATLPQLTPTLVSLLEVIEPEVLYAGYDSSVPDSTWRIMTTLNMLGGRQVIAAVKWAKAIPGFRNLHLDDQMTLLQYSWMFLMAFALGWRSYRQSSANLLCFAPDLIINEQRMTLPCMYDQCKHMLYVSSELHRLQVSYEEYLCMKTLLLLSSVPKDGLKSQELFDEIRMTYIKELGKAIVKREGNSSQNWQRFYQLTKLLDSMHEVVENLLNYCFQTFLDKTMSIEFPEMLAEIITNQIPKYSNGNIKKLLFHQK

Regarding `OC1(C2(O)CC(c3ccccc3)ON2)CCCCC1` (stereo not given), in assay [1], the activity change, negative = inhibition is -7.93%. In addition, the activity, negative = inhibition in assay [2] was -6.74%. The Potency in assay [3] was over 20.6 µM. Moreover, in assay [4], the activation is -4.48%.
For `CCNCc1cc2cc(C)ccc2[nH]c1=O`, the activity change, negative = inhibition in assay [1] was -15.2%. The Potency in assay [3] was over 20.6 µM.
The corresponding values for `CN(Cc1ccccc1)c1ncnc2ccc(Br)cc12` are -9.63% and over 20.6 µM.
`Cc1cc(-c2cc(-c3ccc(Cl)cc3)nc(N)c2C#N)co1`: in assay [1], the activity change, negative = inhibition was 14.5%. Besides, the Potency was over 20.6 µM in assay [3] and 7.94 µM (active) in assay [4].
Consider `OCCNc1ncnc2c1c(-c1ccccc1)c(-c1ccccc1)n2Cc1ccco1`, for which the activity change, negative = inhibition in assay [1] was -23.1%. Further, the Potency in assay [3] was over 20.6 µM.
As to `O=C(O)C1CC=CCC1C(=O)N1CCN(c2nc(-c3ccccc3)c3ccccc3n2)CC1` (stereo not given), the activity change, negative = inhibition in assay [1] was -12%. The activity, negative = inhibition in assay [2] is 9.49%. In addition, the Potency in assay [3] was over 20.6 µM; in assay [4] it was 3.98 µM (active).
`NCCN1C(=O)c2ccccc2[C@@]1(O)c1ccc(Cl)cc1`: the activity, negative = inhibition in assay [2] is 2.46% [at 7.69 µM].
On to `CNC(=O)c1cc2c(ccc3ccccc32)oc1=N`, for which the activity change, negative = inhibition in assay [1] was -5.77%. Moreover, in assay [3], the Potency was over 20.6 µM.
For the compound `COc1ccc(NC(=O)CSC2=C(C#N)C(c3ccco3)C3=C(CCCC3=O)N2)c(OC)c1` (stereo not given), in assay [1], the activity change, negative = inhibition is -6.5%. The activity, negative = inhibition in assay [2] is -8.16%. The Potency in assay [3] is over 20.6 µM. In assay [4], the activation was -27.4%.
Take `O=C(COc1ccc(-c2nnc(N3CCCCC3)c3ccccc23)cc1)N1CCCCC1`: the activity change, negative = inhibition in assay [1] was -4.72%. The Potency in assay [3] was over 20.6 µM.
Regarding `Cc1ccc(NC(=O)CSC2=C(C#N)C(c3ccc4c(c3)OCO4)CC(=O)N2)cc1C` (stereo not given), in assay [1], the activity change, negative = inhibition is -0.339%. The Potency in assay [3] is over 20.6 µM.
With `Cc1ccc(N2CC(C(=O)Nc3ccc(N(C)C)cc3)CC2=O)cc1C` (stereo not given), the activity change, negative = inhibition in assay [1] was 21.8%. Also, in assay [3], the Potency is over 20.6 µM.
In the case of `O=C(c1ccccc1)C(CCC(CN1CCOCC1)C(=O)c1ccccc1)CN1CCOCC1` (stereo not given), in assay [2], the activity, negative = inhibition is -25.4%.
For the compound `COc1cccc(OCCN2CCN(c3ncnc4c3cnn4-c3ccccc3)CC2)c1`, in assay [1], the activity change, negative = inhibition is -29.6%. For the same compound, the Potency in assay [3] is over 20.6 µM.
Regarding `C=CCn1c(N)c(C(=O)Nc2ccccc2)c2nc3ccccc3nc21`, the activity change, negative = inhibition in assay [1] is -5.29%. Further, the Potency was over 20.6 µM in assay [3] and 5.01 µM (active) in assay [4].
Turning to `CN(C)c1ccc(NC(=O)c2sc(SCC(=O)Nc3nccs3)nc2N)cc1`, in assay [1], the activity change, negative = inhibition is 2.32%. Moreover, the Potency in assay [3] was over 20.6 µM.
Regarding `C#CCSC1=C(C#N)C(c2cccs2)C(C(=O)OCC)=C(C)N1` (stereo not given), the activity change, negative = inhibition in assay [1] was -26.3%. Also, the Potency in assay [3] was over 20.6 µM.
